# Source: PubChem
# Compounds with a hit are over-represented: about 1.5% of the library has one in this group of screens.
# NTR1 ag: agonists of human NTR1, primary screen, imaging, U2OS cells, beta-arrestin-GFP, high content. Neurotensin receptor type 1 (Homo sapiens), P30989. NTR1-U2OS beta-arrestin-GFP spot imaging, agonist mode. activation, % at 20 µM. 330,000 compounds, 0.17% hits. AID 493036, 2011;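 active means activation at or above 40% of the spot to cytoplasm intensity ratio, with at least 20 cells analyzed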;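 further: 0% = DMSO without peptide and 100% = 100 nM NTR1 peptide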
# ABHD5 PLIN5 PPI: ABHD5-PLIN5 interaction inhibitors, primary screen, cell lysate, split luciferase complementation, luminescence; Split G. princeps luciferase complementation, 4 h; Perilipin-5 (Homo sapiens) + 1-acylglycerol-3-phosphate O-acyltransferase ABHD5 (Homo …; inhibition, % at 4 µM; 360,000 compounds, 0.78% hits;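 active means inhibition above the mean inhibition across every tested compound plus 3 SD, cut at about 22% in these data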;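 further: 0% = DMSO only wells and the 100% control is not disclosed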
# Beta2AR agonist: beta2AR agonists driving receptor internalization, primary screen, cell-based, FAP fluorogen, flow cytometry | Beta-2 adrenergic receptor (Homo sapiens), P07550 | Am2.2-beta2AR cells | response, % (test concentration not listed) | 340,000 compounds, 0.43% hits | AID 504454, 2011;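 active means response above a set limit, near 3 SD of response in nonfluorescent compounds, cut at about 42% in these data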
# TLR9-MyD88 inh: inhibitors of TLR9-MyD88 association in cells, primary screen, cell-based, CHO, BLA complementation, fluorescence. Toll-like receptor 9 (Homo sapiens) + Myeloid differentiation primary response protein …. 340,000 compounds, 0.21% hits. CCF4 FRET ratio. inhibition, % at 4.98 µM;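 active means inhibition above the mean over all tested compounds plus 3 SD, cut at about 21% in these data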;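 further: 0% = DMSO only wells and 100% = clavulanate BLA inhibitor control wells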
# NOD2 RIPK2 PPI: NOD2-RIPK2 binding disruptors in cells, primary screen, fluorescence, CHO cells, BLA complementation; 360,000 compounds, 0.38% hits; AID 624267, 2012; CCF4 ratio; Receptor-interacting serine/threonine-protein kinase 2 (Homo sapiens), O43353; inhibition, % at 4.98 µM; in the data active means inhibition above about 21%;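 further: 0% = vehicle only and 100% = reference blocker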
# TLR4-MyD88 BLA: inhibitors of TLR4-MyD88 association in cells, primary screen, cell-based, HeLa CL3-4, BLA complementation, FRET ratio | Toll-like receptor 4 (Homo sapiens) + Myeloid differentiation primary response protein … | HeLa CL3-4 TLR4/MyD88 BLA complementation | inhibition, % at 8.4 µM | 200,000 compounds, 0.18% hits | AID 861, 2007; in the data active means inhibition above about 25%;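 further: 0% = vehicle and 100% = reference inhibitor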
# NOD2-RIPK2 conf: NOD2-RIPK2 binding disruptors, retest, confirmation, fluorescence, CHO cells, BLA complementation, triplicate; shares compounds with NOD2 RIPK2 PPI; CCF4 FRET; inhibition, % at 4.98 µM; 1,200 compounds, 70% hits; AID 624370, 2012;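 active means mean inhibition across replicates above a set limit taken from the earlier primary screen, cut at about 21% in these data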;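 further: 0% = DMSO-only wells and the high end = clavulanate BLA-blocked wells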
# BLA counter: counter-screen for NOD2-RIPK2 interaction inhibitors: BLA reporter; shares compounds with NOD2 RIPK2 PPI; CHO BLA reporter, CCF4 FRET ratio, counterscreen; inhibition, % at 4.98 µM; 1,200 compounds, 57% hits; AID 624371;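 active means mean inhibition above the low-control mean inhibition plus three low-control SD, cut at about 11% in these data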;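 further: 0% = DMSO only wells and 100% = clavulanate high control wells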
# * marks the source's active call; other numbers are inactive results; . = no result given.
SMILES,NTR1 ag,ABHD5 PLIN5 PPI,Beta2AR agonist,TLR9-MyD88 inh,NOD2 RIPK2 PPI,TLR4-MyD88 BLA,NOD2-RIPK2 conf,BLA counter
CC(=O)OC1C(O)C(C)OC(OC2C(OC(=O)C3CCC4C(C3)OC3(CC(OC(=O)/C=C/c5ccccc5)C(C)CO3)C43CO3)OC(C)C(O)C2OC(C)=O)C1O (configuration not stated),.,-2.5,20.7,8.9,23.4*,.,28.1*,-5.0
CC1=CC2OC3CC4OC(=O)C=CC=CC(C(C)O)OCC(O)C(C)CC(=O)OCC2(CC1O)C4(C)C31CO1 (configuration not stated),.,2.3,0.7,-3.0,21.7*,.,21.4*,-0.4
CCN1C(=O)CC(c2cccnc2)=Nc2ccccc21,-0.3,-5.7,-13.6,-2.4,-8.0,-8.6,.,.
CC1=CC2OC3CC4OC(=O)C=CC=CC(=O)OCCC(C)C(O)C(=O)OCC2(CC1O)C4(C)C31CO1 (configuration not stated),.,-7.2,2.9,-10.9,29.3*,.,28.2*,-7.4
CN1C(=O)C(=Cc2ccccc2OCc2ccccc2Cl)C(=O)N(C)C1=O,6.2,21.1,13.1,3.4,-0.7,-6.3,.,.
CCC(=O)Nc1ccc(Cl)c(Cl)c1,.,4.7,-4.0,1.9,-9.2,.,.,.
COc1ccc(OC)c(NC2=NCCS2)c1,1.7,-1.6,-7.9,-6.8,4.6,18.4,.,.
Cc1ccc(N2C(=O)/C(=C/c3ccc(CN(CCC#N)S(C)(=O)=O)o3)C(=O)NC2=S)cc1,-1.6,15.3,1.6,-6.4,-0.4,0.0,.,.
CCOc1cc(CNCCc2c[nH]c3ccccc23)cc(Cl)c1OCC,7.6,14.6,17.9,-11.7,1.6,-0.7,.,.
C=CCn1c(O)c(C(CC)=NC2CC2)c(=O)[nH]c1=O,-0.3,6.0,3.0,-5.9,-2.2,10.0,.,.
ClCCN(CCCl)c1ccc(C=Cc2ccncn2)cc1,.,10.3,.,.,62.8*,.,47.3*,60.1*
